# Sampled rows, rich in hits. Any-hit rate of the full collection: about 18%.
# VDR inh – blocks the human vitamin D receptor; P11473; actives 0.93% (n = 400,000); AID 504847; Potency, µM, inactives show max response, negative = inhibition, most hits filed as inhibitors; VDR-SRC2-3 peptide fluorescence polarization, 2 h
#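 Measured by FP: displacement of SRC2-3 coactivator peptide from VDR by library compounds, following a two-hour ambient incubation.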
# TDP1 cell CPT – growth inhibition of DT40 Tdp1-/-;hTDP1 cells with camptothecin (screen for TDP1 inhibitors); Potency, µM (top dose mostly 46.2 µM), for inactives: top-dose activity change, negative = growth inhibition, usual class: inhibitors; chicken DT40 Tdp1-/-;hTDP1 cells + 20 nM CPT, ATP luminescence, 48 h; actives 12% (n = 420,000); AID 686979; note: nearly all actives have a fitted effect of over 55% in size
#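 Cell growth measured by CellTiter-Glo luminescence after a minimum 48 h, 37 C compound exposure with 20 nM CPT in Tdp1-knockout DT40 cells stably expressing hTDP1, seeded 400/well; qHTS titration format.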
# TDP1 cell noCPT – qHTS for Inhibitors of human tyrosyl-DNA phosphodiesterase 1 (TDP1): qHTS in cells in absence of CPT | actives 15% (n = 420,000) | Potency, µM (top dose mostly 46.2 µM), for the others: at the top dose activity change, negative = growth inhibition, actives largely listed as inhibitors | AID 686978, 2013 | DT40 Tdp1-/- hTDP1 cells, no CPT, ATP luminescence, 48 h; note: nearly all actives have a fitted effect of over 55% in size
#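 Growth of hTDP1-complemented DT40 Tdp1-knockout cells is measured by ATP luminescence after at least 48 hr compound exposure at 37 °C, with DMSO substituting for the 20 nM CPT used in the parallel screen.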
# TDP1 inh – inhibitors of human tyrosyl-DNA phosphodiesterase TDP1. recombinant TDP1, AlphaScreen DNA substrate cleavage. actives 0.28% (n = 350,000). Potency, µM (titrated, usually from 130 µM), for inactives: top-dose activity change, negative = inhibition, most hits filed as inhibitors. Q9NUW8; note: nearly all actives have a fitted effect of over 40% in size
#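 Here, a 5' biotin and 3' phosphotyrosine-FITC DNA oligonucleotide reports Tdp1 activity: intact substrate bridges AlphaScreen beads, while cleavage leaves a 3' phosphate and drops signal. All incubations at room temperature.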
# PLK1 PBD block – PLK1 (human) polo-box domain binding inhibition; P53350; Plk1 PBD binding of FITC phosphopeptide, fluorescence polarization; Potency, µM, without a hit: max response, negative = inhibition, usual class: inhibitors; actives 2.8% (n = 360,000); note: series mostly up to about 57 µM; nearly all actives have a fitted effect of over 65% in size
# Target sequence (P53350 whole entry, looked up, the tested form may be a part): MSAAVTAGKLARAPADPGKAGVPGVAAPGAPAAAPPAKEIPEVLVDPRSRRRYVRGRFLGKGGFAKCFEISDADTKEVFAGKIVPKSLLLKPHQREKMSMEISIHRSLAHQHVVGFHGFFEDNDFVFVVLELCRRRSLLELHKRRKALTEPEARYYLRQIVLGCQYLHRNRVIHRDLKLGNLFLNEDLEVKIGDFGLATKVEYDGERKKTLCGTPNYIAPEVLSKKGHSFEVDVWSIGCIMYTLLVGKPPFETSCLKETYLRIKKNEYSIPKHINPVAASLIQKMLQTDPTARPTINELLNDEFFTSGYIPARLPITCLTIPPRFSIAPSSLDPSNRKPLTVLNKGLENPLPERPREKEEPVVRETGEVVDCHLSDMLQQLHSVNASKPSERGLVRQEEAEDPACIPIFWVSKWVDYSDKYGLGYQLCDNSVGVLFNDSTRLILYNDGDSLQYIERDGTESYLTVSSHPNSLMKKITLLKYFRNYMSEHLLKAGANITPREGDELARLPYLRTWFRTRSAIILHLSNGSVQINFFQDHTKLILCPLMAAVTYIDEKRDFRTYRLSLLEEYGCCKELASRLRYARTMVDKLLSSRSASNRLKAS
# KAT2A inh – blocks human GCN5L2 histone acetyltransferase; Q92830; GCN5L2 HAT assay, ThioGlo1 CoA-SH fluorescence; Potency, µM (top dose mostly 58.9 µM), for the others: at the highest dose activity change, negative = inhibition, usual class: inhibitors; actives 0.21% (n = 390,000)
#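 Enzyme at 20nM final was mixed with library compounds for 15 min at room temperature. Peptide H3(1-25) at 75uM, acetyl-CoA at 70uM and ThioGlo1 at 50uM were then added. Plates were read immediately and after 20 min (Ex340nm/Em540nm).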
# TbPYK inh – confirmation of Trypanosoma brucei pyruvate kinase inhibitors; shares compounds with PLK1 PBD block; Potency, µM (highest dose often 76.9 µM), for inactives: at the top dose activity change, negative = inhibition, most hits filed as inhibitors; recombinant TbPYK, Kinase-Glo ATP luminescence; actives 67% (n = 890); note: nearly all actives have a fitted effect of over 70% in size
# TbPYK orthogonal – inhibits T. brucei pyruvate kinase in orthogonal ADP-Glo assay. shares compounds with PLK1 PBD block. recombinant TbPYK, ADP-Glo luminescence, 60 min. Potency, µM (series often up to 76.9 µM), inactives show at the top dose activity change, negative = inhibition, most hits filed as inhibitors. actives 62% (n = 890); note: nearly all actives have a fitted effect of over 75% in size
# * hit, by the source's call; ? = inconclusive; . = no result given; [ ] = dose if it differs, or a comment. Calls come from the whole dose curve; as a rule, active = well fitted curve in the direction sought with a large enough effect; inconclusive = small, poorly fitted or top-dose-only effect, or another doubt; inactive = no such curve, though single readings can be large; an effect the other way counts as inactive or inconclusive. % is set by controls: 0 for no effect and ±100 for the full control effect; potency is the fitted concentration of half-maximal effect.
SMILES,VDR inh,TDP1 cell CPT,TDP1 cell noCPT,TDP1 inh,PLK1 PBD block,KAT2A inh,TbPYK inh,TbPYK orthogonal
O=C(NCCc1ccc(O)c(O)c1)C1COc2ccccc2O1 (stereo unspecified),-2%,13µM*,?,9%[0.0935 µM],-9%,-18%,18µM*,18µM*
COc1ccc(Cl)cc1NC(=O)CN1C(=O)COc2ccc(S(=O)(=O)NC3CCCC3)cc21,14%,7%,-13%,6%,.,-10%,.,.
CCOC(=O)c1c(S(=O)(=O)NCC(=O)Nc2cc(C)ccc2OC)c(C)n(C)c1C,-6%,-2%,?,3%,-8%,-3%,.,.
COC(=O)c1cc(-c2ccc(C)o2)nc2ccccc12,79µM*,7.3µM*,15µM*,.,15µM*,?,?,?
CCc1c(Cl)nc(N)nc1Nc1ccccc1C,-21%,?,?,.,1%,.,.,.
CSc1nsc(SC)c1NC(=O)N1CCCC1,-19%,1%,-21%,0%,-9%,1%,?,32µM*
CCOCCCNC(=O)c1cc2c(s1)-c1ccccc1SC2,?,-12%,-12%,.,27µM*,0%,10µM*,13µM*
COc1ccc2c(CNCc3cccs3)c(C(=O)O)n(Cc3ccccc3)c2c1,3%,-9%,?,5%,.,1%,.,.
CO/N=C(/C(=O)N[C@@H]1C(=O)N2C(C(=O)[O-])=C(C[n+]3ccn4ncccc43)CS[C@H]12)c1nsc(N)n1,.,6%,-14%,.,.,.,.,.
CC1=C(C#N)C(=O)NC(=O)/C1=C/c1ccc(-c2ccc(S(N)(=O)=O)cc2)o1,25µM*,-8%,4%,-9%,9.5µM*,-20%,-17%,-22%
COP(=O)(OC)OC(C(=O)c1ccccc1)c1ccccc1 (stereo unspecified),.,12%,19%,.,4%,.,.,.
Cc1ccc(-c2nc3ccccc3n2C)o1,-19%,?,?,8%,-11%,-3%,?,-7%
Fc1cccc(Cc2c(-c3ccco3)nc3ccc(Br)cn23)c1,.,16µM*,16µM*,.,24µM*,.,?,?
Cc1ccc(S(=O)(=O)C=CS(=O)(=O)c2ccc(C)cc2)cc1,.,1µM*,0.73µM*,.,2.7µM*,.,-61%,?
COC(=O)c1ccc2nc(-c3ccco3)c(Cc3ccccc3)n2c1,.,26µM*,21µM*,.,?,.,13µM*,14µM*
Cc1cccc(C)c1C(=O)N[C@@H](Cc1ccccc1)C(=O)O,4%,1%,-2%,-1%,2%,-4%,.,.
O=C(Nc1ccccc1)c1ccc2nc(-c3ccco3)c(-c3ccco3)nc2c1,?,21µM*,23µM*,0%,27µM*,?,?,?
O=C(CSc1nc2c(c(=O)[nH]1)CCC2)Nc1cccc(O)c1,10%,-26%,-18%,9%,.,-2%,.,.
COc1ccc(CN2C(=O)N(c3ccc(OC)cc3)C(=O)C2CC(=O)Nc2ccccc2)cc1 (stereo unspecified),2%,-14%,?,-2%,-10%,0%,.,.
